Consider 36 molecules from the supplement of paper PMC7156485.

± gives the standard deviation of the averaged measurements.
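Further: TDF denotes transformed human dermal fibroblasts of mesenchymal origin.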

The test system of the first experiment is HCC1569. The experiment can be described thus: cell number relative to DMSO (% of DMSO); higher = more cells (less growth inhibition / toxicity). The following applies: concentration: 10 µM; 24 h. In outline:
(§1)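 HCC1569 and TDF cells (800 per well, 384-well plates, RPMI with 10% FBS) were treated with compounds at 10 µM for 24 h at 37 °C, in triplicate. Cells were fixed in 3.7% formaldehyde and stained with a rabbit anti-H1.0 antibody, an AlexaFluor 647 secondary and DAPI; six fields per well were imaged at ×10. H1.0 nuclear intensity or cell number is expressed as percent of the plate DMSO control, taking the median of replicates. HCC1569 values were smoothed for positional effects.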
As for `O=C1NC(=O)C(=Cc2ccc3c(c2)OC(F)(F)O3)S1` [PI 3-KbInhibitor II], the cell number amounted to 100.
`O=c1cc(-c2ccc(O)c(O)c2)oc2cc(O)c(C3OC(CO)C(O)C(O)C3O)c(O)c12` (stereo unspecified) [Homoorientin]: the cell number amounted to 101.
Turning to `[N-]=[N+]=Nc1ccc(C(=O)CSCC(NC(=O)CCC(N)C(=O)O)C(=O)NCC(=O)O)cc1` (stereo not drawn) [S-(p-Azidophenacyl)glutathione], the cell number amounted to 103.
For `COc1ccc(-c2cc(C(O)C3CCCCN3)c3ccccc3n2)cc1.Cl.Cl` (stereo unspecified), the cell number was 68.2.

A further experiment concerns TDF. Described as above. The following applies: concentration: 10 µM; 24 h. In outline:
as §1
For `COC1=CC(=O)CC(C)C12Oc1c(Cl)c(OC)cc(OC)c1C2=O` (single isomer, unassigned; (+)) [(+)-Griseofulvin], the cell number turned out to be 108.
Molecule `S=C([S-])OC1CC2CC1C1CCCC21.[K+]` [D-609 potassium] displayed a cell number of 104.
With `Cc1ccccc1/N=N/c1ccc(NC(=O)c2ccnn2C)c(C)c1`, the cell number is 98.7.
Still for that read-out and setting: under `S=C([S-])OC1CC2CC1C1CCCC21.[K+]` (stereo unspecified) stands 97.1; under `N[C@@H](CCCC(=O)O)C(=O)O` [L-2-aminoadipic acid], 109; under `CCc1ccc(CCOc2ccc(CC3SC(=O)NC3=O)cc2)nc1` (stereo unspecified) [Pioglitazone], 105.
`OC[C@H]1NC[C@@H](O)[C@@H]1O` [1,4-Dideoxy-1,4-imino-D-arabinitol] gave a cell number of 97.9.
Consider `CC1=CC(=O)C2=C(C)CCC3C(C)C(=O)OC3C12` (stereo unspecified) [Leucomisine], for which the cell number came to 111.
Turning to `C#CC(N)CCC(=O)O` (stereo unspecified) [gamma-Acetylinic GABA], the cell number worked out at 99.9.
On to `COc1ccc(C2Sc3ccccc3N(CCN(C)C)C(=O)C2OC(C)=O)cc1.Cl` (stereo unspecified) [Diltiazem hydrochloride], for which the cell number was determined as 100.
`COC(=O)C1=C(C)NC(C)=C(C(=O)OCCN(C)Cc2ccccc2)C1c1cccc([N+](=O)[O-])c1.Cl` (stereo unspecified) [Nicardipine hydrochloride]: the cell number came to 103.
In turn, `Nc1nc2ccccc2c2ccccc12` [6-phenanthridinamine] showed a cell number of 64.8.
Take `Cc1ncc([N+](=O)[O-])n1CCO` [Metronidazole]: the cell number was determined as 104.
`Cc1ccc(-c2ncc(Cl)cc2-c2ccc(S(C)(=O)=O)cc2)cn1` [Etoricoxib] came in with a cell number of 97.1.
Consider `CCN1C(=O)C=CC1=O` [N-Ethylmaleimide], for which the cell number is 97.2 ± 4.9.
`CCCCCCCCCCCCCC(=O)O` [Tetradecanoic acid] returned a cell number of 104.
`N=C(N)c1ccc(OCCCCCOc2ccc(C(=N)N)cc2)cc1.O=S([O-])OCCO.O=S([O-])OCCO` [Pentamidine isethionate] returned a cell number of 90.6.
In the case of `O=C(O)CO.[NH2-].[NH2-].[Pt+2]` [Nedaplatin], the cell number was determined as 92.6.
The molecule `CN1CCN(c2c(F)cc3c(=O)c(C(=O)O)cn4c3c2SCC4)CC1` [Rufloxacin] gave a cell number of 94.7.
In turn, `Cl.Cl.NCCNc1ncc(C(N)=O)c(Nc2cccc(C(F)(F)F)c2)n1.O.O` [Syk Inhibitor II] registered a cell number of 84.7.
`CCCCCCCCCCCCCCCC(=O)NCCc1ccc(O)c(O)c1` [Palmitoyl dopamine] gave a cell number of 101.
As for `CCCCCC=CCC=CCC=CCCCCCCC(=O)OC(COCCCCCCCCCCCCCCCC)COP(=O)([O-])OCC[N+](C)(C)C` (stereo unspecified), the cell number came out at 98.5.
The molecule `COc1c2c(nc3ccccc13)OC(C(C)(O)CO)C2` (stereo unspecified) [Dubinidine] came in with a cell number of 104 ± 5.6.
The molecule `CNC(=O)C1OC(n2cnc3c(NCc4ccc(N)cc4)ncnc32)C(O)C1O` (stereo unspecified) returned a cell number of 98.3.
Same read-out and setting: the figure for `CN(C(Cc1ccc(OS(=O)(=O)c2cccc3cnccc23)cc1)C(=O)N1CCN(c2ccccc2)CC1)S(=O)(=O)c1cccc2cnccc12` (stereo unspecified) is 95.6 ± 12; for `O=C(O)c1cc(N(Cc2ccccc2O)Cc2ccccc2O)ccc1O` [Lavendustin B] it is 95.2.
Still for that read-out and setting: the figure for `COC(=O)CCc1ccc(OCC(O)CNC(C)C)cc1` (stereo unspecified) [Esmolol] is 95.1; for `Clc1ccc2c(c1)CCc1cccnc1C2=C1CCNCC1` [Desloratadine] it is 102.
In turn, `CC(=O)N1CCN(c2ccc(OCC3COC(Cn4ccnc4)(c4ccc(Cl)cc4Cl)O3)cc2)CC1` (stereo unspecified) [Ketoconazole] gave a cell number of 97.3 ± 15.
In turn, `Nc1nccc2c1ncn2C1OC(CO)C(O)C1O` (stereo unspecified) [3-deazaadenosine] registered a cell number of 88.2.
For `CN(C)CCN1C(=O)c2ccccc2N(C)c2ccccc21` [Dibenzepine], the cell number amounted to 112.
Consider `COc1ccc2cc1Oc1ccc(cc1)CC1c3cc(c(OC)cc3CCN1C)Oc1c(OC)c(OC)c(OC)c3c1C(C2)N(C)CC3` (stereo unspecified) [Hernandezine], for which the cell number turned out to be 93.
